In PubChem BioAssay (Tox21):
Active and inactive are the calls of the source. The call rests on the fitted dose curve; in most records, active means well fitted curve in the direction sought with a large enough effect in the repeat runs; inconclusive means weak or mixed curves; inactive means flat fitted curve, though single readings scatter.

Experiment: qHTS assay to test for compound auto fluorescence at 590 nm (red) in HEK293 cells (AID 720679)
Conditions: red autofluorescence 540/590 nm; series mostly up to 91.3 µM
Source text: National Center for Advancing Translational Sciences [NCATS]
NIH Chemical Genomics Center [NCGC]
U.S. Environmental Protection Agency [EPA]
National Institutes of Environmental Health Sciences [NIEHS]
National Toxicology Program [NTP]
U.S. Food and Drug Administration [FDA]
Compound auto fluorescence often interferes with screening of the compound library against various biological targets and signaling pathways. Some of these compounds may have fluorophoric properties. Such properties may interfere with the assay outputs resulting in false positives and/or negatives. To decrease such complications and ensure the compound activities are relevant in terms of biological response, the Tox21 10K compound library was screened for auto fluorescence.
From the fluorophores used as reporter signals in our screening assays, the auto fluorescence equivalencies of compounds against three fluorophores have been evaluated: Triamterene, Fluorescein and Rose Bengal sodium for blue, green and red fluorescence, respectively. The fluorescence intensities were measured using Excitation/Emission wavelengths at 405/460nm, 485/535nm and 540/590nm for blue, green and red labels, respectively. This assay includes the red fluorescence data.
Tox21 Assay Protocol Summary:
2,000 HEK293 cells in 5 uL of culture medium containing 10% dialyzed FBS per well were dispensed into black wall/clear bottom 1536-well plates using a Multidrop Combi Dispenser (Thermo Scientific). The assay plates were incubated for 4-5 hr at 37C to allow cell attachment to the well bottom, followed by the transfer of 23 nL compound or DMSO vehicle by a pintool work station (Kalypsys, San Diego, CA). After the assay plates were incubated overnight at 37C and 5% CO2, fluorescence intensities in the assay plates were measured by an Envision (PerkinElmer, Shelton, CT) plate reader using three labels for measuring blue, green and red fluorescence at […] 460, 535 and 590nm respectively.

Row | SMILES | outcome
1 | CNS(=O)(=O)CCc1ccc2[nH]cc(C3CCN(C)CC3)c2c1 | inactive
2 | Cc1cc(Cl)c(C)cc1Cl | inactive
3 | O=C(c1ccc(O)cc1)c1ccc(O)c(O)c1O | inactive
4 | O=C(NCCc1c[nH]c2ccccc12)c1cccnc1 | inactive
5 | COCCOCCOCCOCCO | inactive
6 | C=C(C)C(=O)OCCNC(C)(C)C | inactive
7 | C=Cc1ccccn1 | inactive
8 | Cc1cccc2nccnc12 | inactive
9 | OC[C@H](Cc1cccc(O)c1)[C@H](CO)Cc1cccc(O)c1 | inactive
10 | COCCOCCOCCOCCOCCO | inactive
11 | C#CC(C)N(C)C(=O)Nc1ccc(Cl)cc1 (stereo not given) | inactive
12 | CCOc1cc(NC(C)=O)ccc1C(=O)OC | inactive
13 | CC(C)CC(=O)O | inactive
14 | O=C(O)c1cc(Br)c(O)c(Br)c1 | inactive
15 | CCCCCCCCCCCCCC | inactive
16 | COP(=O)(OC)OC(c1ccc(Cl)cc1)P(=O)(OC)OC (stereo not given) | inactive
17 | CCc1ccc(C=O)cc1 | inactive
18 | CC(=C(CCOC(=O)C(C)C)SSC(CCOC(=O)C(C)C)=C(C)N(C=O)Cc1cnc(C)nc1N)N(C=O)Cc1cnc(C)nc1N | inactive
19 | CCOC(=O)[C@H](CCc1ccccc1)N[C@@H](C)C(=O)N1C(=O)N(C)C[C@H]1C(=O)O | inactive
20 | CCOC(=O)/C=C/c1ccccc1 | inactive

Row | SMILES | outcome
21 | BrCc1cccc(Oc2ccccc2)c1 | inactive
22 | CC(CN)CC(C)(C)CCN (stereo not given) | inactive
23 | Cc1cc(NC(=O)C2=C(O)c3ccccc3S(=O)(=O)N2C)no1 | inactive
24 | COc1ccc(Br)c(C)c1 | inactive
25 | O=C1c2ccccc2C(=O)N1CCl | inactive
26 | Cc1ccccc1OCC(O)CO (stereo not given) | inactive
27 | CCN(C)C(=O)Oc1cccc([C@H](C)N(C)C)c1 | inactive
28 | Cc1ccccc1N=O | inactive
29 | COC(=O)[C@@H]1[C@H]2C[C@H]3c4[nH]c5ccccc5c4CCN3C[C@@H]2CC[C@@H]1O | inactive
30 | BrCCCCCBr | inactive
31 | CC(N)C(=O)OC(C)(C)Cc1ccc(Cl)cc1 (stereo not given) | inactive
32 | CCC(C)NC(N)=O (stereo not given) | inactive
33 | CCN1CCc2nc(N)oc2CC1 | inactive
34 | CC(C)CCCCOC(=O)c1ccccc1C(=O)OCCCCC(C)C | inactive
35 | CCCN1C[C@H](CSC)C[C@@H]2c3cccc4[nH]cc(c34)C[C@H]21 | inactive
36 | COc1ccc(OC)c(Cl)c1 | inactive
37 | CN1C(C)(C)CCCC1(C)C | inactive
38 | CCCCCCOC(=O)CC | inactive
39 | N#Cc1ccc(C(=O)O)cc1 | inactive
40 | N[C@@H](CCC(=O)N[C@@H](CS)C(=O)NCC(=O)O)C(=O)O | inactive
